What all share (assay): NCI-60 one-dose screen, 48 h (100 = growth as untreated, 0 = no growth, -100 = all killed)
The test system of one experiment is NCI-H23 lung. Particulars: 10 µM unless noted.
The next experiment has as its system NCI-H226 lung. The note with it: 10 µM unless noted.
The test system of the next experiment is NCI-H322M lung. The note with it: 10 µM unless noted.
The test system of the next experiment is HOP-62 NSCLC. The note with it: 10 µM unless noted.
A further experiment concerns NCI-H460 lung. The note with it: 10 µM unless noted.
Another experiment concerns HOP-92 NSCLC. Particulars: 10 µM unless noted.
Another experiment has as its system NCI-H522 lung. The note with it: 10 µM unless noted.
The next experiment relates to A549/ATCC NSCLC. Particulars: 10 µM unless noted.
For a further experiment, the system named is 786-0 renal. Particulars: 10 µM unless noted.
Another experiment relates to COLO 205 colon. The note with it: 10 µM unless noted.
The subject of a further experiment is DU-145 prostate. The note with it: 10 µM unless noted.
The test system of the next experiment is K-562 leukemia. Particulars: 10 µM unless noted.
Another experiment relates to MALME-3M melanoma. Particulars: 10 µM unless noted.
In the next experiment the test system is MDA-MB-231 breast. Particulars: 10 µM unless noted.
The next experiment deals with RXF 393 renal. The note with it: 10 µM unless noted.
The subject of the next experiment is SF-268 CNS. The note with it: 10 µM unless noted.
Another experiment deals with SF-295 CNS. The note with it: 10 µM unless noted.
Another experiment has as its system SF-539 CNS. The note with it: 10 µM unless noted.
For a further experiment, the system named is UACC-257 melanoma. The note with it: 10 µM.
A further experiment relates to M14 melanoma. Particulars: 10 µM unless noted.

This is part of a sample that, as a whole, favours compounds with a hit. Of some 83,000 tested, about 20% had one in any assay.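 The endpoint reported here, percent growth, reads 100 for growth as untreated, 0 for no net growth and -100 for all cells dead.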 Values without a mark were called inactive. The source made the active and inactive calls. How the source made its calls: active means growth percent below 10; inactive means the rest.

Here are results for eight compounds from PubChem BioAssay (NCI).

On to `COc1ccc(/C=C/c2nc(N3CCOCC3)c3nc(Cl)c(Cl)cc3n2)cc1OC`, for which the growth in the experiment on NCI-H23 lung was 99.7%; in the experiment with NCI-H226 lung, 102%; with NCI-H322M lung, 145%; with HOP-62 NSCLC it was 115%; in the experiment on NCI-H460 lung, 106%; with HOP-92 NSCLC, 105%. The growth with NCI-H522 lung was 83.1%; with A549/ATCC NSCLC, 96.5%; with 786-0 renal, 99.8%; in the experiment with COLO 205 colon, 105%; in the experiment on DU-145 prostate it was 101%; in the experiment on K-562 leukemia, 77.7%. The growth in the experiment with MALME-3M melanoma was 144%; in the experiment with MDA-MB-231 breast, 110%; with RXF 393 renal it was 109%; in the experiment with SF-268 CNS, 105%; in the experiment on SF-295 CNS it was 87.9%; in the experiment with SF-539 CNS, 98.8%. For the same compound, the growth is 111% in the experiment with UACC-257 melanoma and 103% with M14 melanoma.

Turning to `CCCCCCCCCCCCNC(=S)N/N=C/c1ccc(Cl)c(Cl)c1`, the growth in the experiment on NCI-H23 lung was 109%; with NCI-H226 lung, 106%; in the experiment on NCI-H322M lung it was 112%; with HOP-62 NSCLC, 105%; in the experiment on NCI-H460 lung, 112%; in the experiment with HOP-92 NSCLC, 122%. Also, the growth was 65.7% in the experiment on NCI-H522 lung; 103% with A549/ATCC NSCLC; 106% in the experiment with 786-0 renal; 106% with COLO 205 colon; 116% in the experiment on DU-145 prostate; 97.2% in the experiment with K-562 leukemia. Moreover, the growth in the experiment with MALME-3M melanoma is 113%; in the experiment on MDA-MB-231 breast, 104%; in the experiment on RXF 393 renal, 108%; with SF-268 CNS, 118%; in the experiment on SF-295 CNS, 98.3%; with SF-539 CNS, 94.2%. The figures for the growth with UACC-257 melanoma and with M14 melanoma were 107% and 105%, respectively.

`O=C(Nc1ccc(Br)c(Cl)c1)c1cc(F)ccc1O`: the growth in the experiment on NCI-H23 lung is -9.2% (active); in the experiment with NCI-H226 lung, -23.8% (active); with NCI-H322M lung, 9.4% (active); in the experiment on HOP-62 NSCLC, 0.0415% (active); in the experiment on NCI-H460 lung, 3.85% (active); in the experiment on HOP-92 NSCLC, -14.4% (active). In addition, the growth was 0.474% (active) with NCI-H522 lung; 8.88% (active) in the experiment with A549/ATCC NSCLC; 7.91% (active) in the experiment on 786-0 renal; 41.5% in the experiment on COLO 205 colon; 23.5% in the experiment on DU-145 prostate; 9.59% (active) in the experiment on K-562 leukemia. In addition, the growth with MALME-3M melanoma is -22.8% (active); in the experiment with MDA-MB-231 breast, -20% (active); in the experiment with RXF 393 renal it was -5.62% (active); in the experiment with SF-268 CNS, 19.1%; with SF-295 CNS, -53.1% (active); in the experiment on SF-539 CNS, 5.17% (active). Also, the growth in the experiment on UACC-257 melanoma is -23.5% (active); with M14 melanoma it was -14.3% (active).

As for `CCC1=C[C@@H]2CN(C1)Cc1c([nH]c3ccccc13)[C@@](C(=O)OC)(c1cc3c(cc1OC)N(C=O)[C@H]1[C@@](O)(C(=O)OC)[C@H](OC(C)=O)[C@]4(CC)[C@@H]5C[C@@H]5CN5CC[C@]31[C@@H]54)C2`, the growth was 15.7% in the experiment with NCI-H23 lung; 35.4% in the experiment with NCI-H226 lung; 48.8% in the experiment on NCI-H322M lung; 34% with HOP-62 NSCLC; 6.63% (active) in the experiment with NCI-H460 lung; -16.4% (active) in the experiment on HOP-92 NSCLC. In addition, the growth is -0.697% (active) in the experiment on NCI-H522 lung; 11% in the experiment with A549/ATCC NSCLC; 25.8% with 786-0 renal; -78.5% (active) in the experiment on COLO 205 colon; -9.76% (active) in the experiment with DU-145 prostate; 9.35% (active) in the experiment with K-562 leukemia. The growth with MALME-3M melanoma was 40.4%; with MDA-MB-231 breast, -24% (active); in the experiment on RXF 393 renal, 40.7%; in the experiment on SF-268 CNS it was 16.1%; in the experiment with SF-295 CNS, -32.8% (active); in the experiment on SF-539 CNS, -18.1% (active). The growth in the experiment with UACC-257 melanoma is 52.5%; with M14 melanoma it was 3.92% (active).

With `COc1cc(Cn2c(SCC(=O)Nc3cc(OC)c(OC)c(OC)c3)nc3ccccc3c2=O)cc(OC)c1OC`, the growth was 77.1% in the experiment with NCI-H23 lung; 57.7% in the experiment with NCI-H226 lung; 82.1% in the experiment with NCI-H322M lung; 42.8% with HOP-62 NSCLC; 57.8% in the experiment with NCI-H460 lung; 39.8% with HOP-92 NSCLC. The growth in the experiment with NCI-H522 lung is 34%; in the experiment on A549/ATCC NSCLC, 62.9%; with 786-0 renal it was 73.6%; with COLO 205 colon, 109%; in the experiment with DU-145 prostate, 94.6%; in the experiment with K-562 leukemia, 97.4%. Moreover, the growth in the experiment on MALME-3M melanoma was 82.8%; with MDA-MB-231 breast, 58.2%; in the experiment on RXF 393 renal, 61.6%; with SF-268 CNS, 54.7%; in the experiment on SF-295 CNS, 85.9%; with SF-539 CNS, 66.1%. For the same compound, the figures for the growth with UACC-257 melanoma and in the experiment with M14 melanoma were 102% and 95%, respectively.

Regarding `Cc1nn(-c2ccc(Cl)cc2)c(=O)n1CCOc1ccccc1Cl`, the growth in the experiment on NCI-H23 lung was 91.6%; in the experiment on NCI-H226 lung it was 103%; in the experiment on NCI-H322M lung, 111%; in the experiment with HOP-62 NSCLC it was 75.2%; in the experiment with NCI-H460 lung, 87.2%; in the experiment with HOP-92 NSCLC it was 78.4%. In addition, the growth in the experiment on NCI-H522 lung was 116%; with A549/ATCC NSCLC, 89.9%; with 786-0 renal, 93.7%; with COLO 205 colon, 101%; with DU-145 prostate, 110%; in the experiment with K-562 leukemia, 96.8%. Besides, the growth in the experiment with MALME-3M melanoma was 103%; in the experiment on MDA-MB-231 breast, 89.6%; with RXF 393 renal, 115%; with SF-268 CNS, 106%; in the experiment with SF-295 CNS, 72.3%; in the experiment on SF-539 CNS, 108%. Also, the growth in the experiment with UACC-257 melanoma was 105%; in the experiment on M14 melanoma, 98.8%.

With `O=C(CNc1ccc(Cl)cc1)Nc1ccc(-c2nc3ccccc3s2)cc1`, the growth was 39.1% with NCI-H23 lung; 58.1% in the experiment on NCI-H226 lung; 80.3% in the experiment with NCI-H322M lung; 116% in the experiment on HOP-62 NSCLC; 87.1% in the experiment on NCI-H460 lung; 97.8% in the experiment with HOP-92 NSCLC. The growth in the experiment with NCI-H522 lung was -94.5% (active); with A549/ATCC NSCLC, 89%; with 786-0 renal, 27%; in the experiment with COLO 205 colon it was 47%; with DU-145 prostate it was 70.2%; in the experiment with K-562 leukemia, 11.9%. In addition, the growth with MALME-3M melanoma was -30.5% (active); with MDA-MB-231 breast, 37.6%; in the experiment with RXF 393 renal, 84.2%; in the experiment on SF-268 CNS, 24.1%; in the experiment on SF-295 CNS, 94.6%; with SF-539 CNS it was 78.1%. Moreover, the growth in the experiment with UACC-257 melanoma was 90.9%; in the experiment on M14 melanoma, 44.2%.

As for `COc1cccc(-c2nc3sccn3c2-c2ccnc(NCCCNS(=O)(=O)c3ccccc3)n2)c1`, the growth is 36.1% in the experiment on NCI-H23 lung; 23.3% with NCI-H226 lung; 75.3% in the experiment on NCI-H322M lung; 119% in the experiment with HOP-62 NSCLC; 53.7% in the experiment with NCI-H460 lung; 56.5% with HOP-92 NSCLC. In addition, the growth with NCI-H522 lung is 27.3%; in the experiment with A549/ATCC NSCLC, 51.8%; with 786-0 renal, 62.6%; in the experiment on COLO 205 colon it was 21.3%; in the experiment on DU-145 prostate, 52.1%; in the experiment on K-562 leukemia it was 25.5%. In addition, the growth was 36.4% with MALME-3M melanoma; 59.5% with MDA-MB-231 breast; 67.1% with RXF 393 renal; 62.7% in the experiment with SF-268 CNS; 55% in the experiment with SF-295 CNS; 70.4% with SF-539 CNS. For the same compound, the growth in the experiment on UACC-257 melanoma is 65.7%; in the experiment with M14 melanoma it was 25.2%.
